# In all, about 77,000 compounds went through this assay and about 4,600 (6%) were called active. Roughly 1% stayed inconclusive and do not appear here.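 Rule for the calls: active = mean inhibition above about 93%, with at least 55% of replicates each passing it (limit read from the data, passing the limit was not always enough); inconclusive = only one of those two conditions holds; inactive = neither condition holds.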 Only a selection was taken, and actives are over-represented in it overall.
# Assay: growth inhibition of T. cruzi in host fibroblasts – cell-based, beta-gal Tulahuen parasites, NIH3T3 host, luminescence, primary screen (AID 624255)
# Conditions: T. cruzi beta-gal in NIH3T3, GalScreen luminescence, 90 h; at 8.34 µM; hits give high values
row,Structure (SMILES),inhibition
1,CC=Cc1ccc2n(c1=O)C[C@@H]1[C@@H](CO)[C@H](C(=O)NCCc3ccccc3)N(C(C)=O)[C@H]21 (mixture of isomers),28.7% (inactive)
2,O=C(C[C@@H]1C[C@H]2c3cc(NC(=O)C4CCOCC4)ccc3O[C@H]2[C@H](CO)O1)NCc1ccc2c(c1)OCO2,40.2% (inactive)
3,CCCC#Cc1ccc2c(c1)O[C@H](CN(C)C(=O)CC)[C@@H](C)CN([C@H](C)CO)S2(=O)=O,94.9% (active)
4,CO[C@H]1CN(C)C(=O)c2cc(NC(=O)Nc3cccc(F)c3)ccc2OC[C@H](C)N(C(C)=O)C[C@H]1C,26.3% (inactive)
5,C[C@H](CO)N1C[C@H](C)[C@@H](CN(C)S(=O)(=O)c2ccccc2)Oc2ncc(-c3ccncc3)cc2C1=O,2.86% (inactive)
6,O=C(c1cccc(F)c1)N1CCCCN2[C@@H](CO)[C@H](c3ccc(-c4cncnc4)cc3)[C@@H]2C1,83.5% (inactive)
7,CCNC(=O)C[C@H]1CC[C@@H](NC(=O)C2CCOCC2)[C@@H](CO)O1,40% (inactive)
8,O=C(Cc1ccccn1)NCC[C@H]1CC[C@H](NS(=O)(=O)c2ccccc2)[C@@H](CO)O1,44.9% (inactive)
9,CNC(=O)C[C@H]1CC[C@H]2[C@H](COc3ccc(NC(=O)Nc4cccc(C)c4)cc3C(=O)N2C)O1,12.8% (inactive)
10,CN(C)C(=O)c1ccc(-c2ccc([C@@H]3[C@H](CO)N4CCCCN(S(C)(=O)=O)C[C@@H]34)cc2)cc1,103% (active)
11,C[C@@H]1CN([C@H](C)CO)C(=O)c2cc(C3=CCCC3)cnc2O[C@@H]1CN(C)C(=O)Nc1ccc(F)cc1,15.9% (inactive)
12,C[C@H](CO)N1C[C@H](C)[C@H](CN(C)S(=O)(=O)c2ccc(F)cc2)OCCCC[C@H](C)Oc2ccc(NS(=O)(=O)c3ccc(Cl)cc3)cc2C1=O,97.6% (active)
13,CC=Cc1ccc2n(c1=O)C[C@@H]1[C@@H](CO)[C@H](C(=O)N[C@@H](C)c3ccccc3)[C@H]2N1Cc1ccncc1 (mixture of isomers),25.6% (inactive)
14,CO[C@@H]1CN(C)C(=O)c2ccc(NC(=O)c3ccc(F)cc3)cc2OC[C@H](C)NC[C@@H]1C,-9.72% (inactive)
15,CCCN1C[C@H](C)[C@@H](OC)CN(C)C(=O)c2cc(NS(=O)(=O)CC)ccc2OC[C@H]1C,-88% (inactive)
16,COc1ccc(CNC(=O)C[C@H]2C[C@H]3c4cc(NS(C)(=O)=O)ccc4O[C@H]3[C@@H](CO)O2)cc1,-53% (inactive)
17,COc1cccc(C(=O)Nc2ccc3c(c2)C(=O)N(C)[C@@H]2CC[C@H](CC(=O)NCC4CC4)O[C@@H]2CO3)c1,22.9% (inactive)
18,CN(C)C(=O)c1ccc(-c2ccc([C@@H]3[C@@H](CO)N4CCCCN(CC5CC5)C[C@H]34)cc2)cc1,11.3% (inactive)
19,CS(=O)(=O)Nc1ccc2c(c1)[C@H]1C[C@H](CC(=O)NCc3ccc(Oc4ccccc4)cc3)O[C@H](CO)[C@H]1O2,3.92% (inactive)
20,Cc1ccc(S(=O)(=O)N[C@@H]2CC[C@H](CCNC(=O)C3CCOCC3)O[C@@H]2CO)cc1,2.56% (inactive)
21,C[C@H](O)C#Cc1ccc([C@H]2[C@H]3CN(S(=O)(=O)Cc4ccccc4)CCCCN3[C@H]2CO)cc1,110% (active)
22,CC(C)CC#Cc1ccc2c(c1)O[C@@H](CN(C)C(=O)Nc1ccccc1F)[C@@H](C)CN([C@@H](C)CO)S2(=O)=O,83.3% (inactive)

row,Structure (SMILES),inhibition
1,C[C@H](O)C#Cc1ccc2c(c1)O[C@H](CN(C)C(=O)C1CCCCC1)[C@@H](C)CN([C@H](C)CO)S2(=O)=O,60.6% (inactive)
2,C[C@@H]1CN([C@H](C)CO)S(=O)(=O)c2ccc(-c3cccc(F)c3)cc2O[C@H]1CN(C)S(=O)(=O)c1ccc(F)cc1,118% (active)
3,CC(=O)N1C[C@@H]2[C@H](c3ccccc31)[C@H](CO)N2C(=O)Nc1ccc(F)cc1,-6.85% (inactive)
4,Cc1cc(C(=O)Nc2ccc3c(c2)C(=O)N(C)[C@@H]2CC[C@H](CC(=O)NC4CCCC4)O[C@@H]2CO3)no1,-62.2% (inactive)
5,C[C@@H]1CN([C@H](C)CO)C(=O)c2cc(-c3cccc(C#N)c3)cnc2O[C@H]1CN(C)C(=O)C1CCC1,-99.6% (inactive)
6,C[C@@H]1CCCCO[C@H](CN(C)S(=O)(=O)c2ccc(Cl)cc2)[C@H](C)CN([C@@H](C)CO)C(=O)c2cc(NS(=O)(=O)c3cccs3)ccc2O1,110% (active)
7,CO[C@@H]1CN(C)C(=O)c2cc(NC(=O)Nc3cccc(F)c3)ccc2OC[C@H](C)N(C)C[C@@H]1C,-11.1% (inactive)
8,C[C@H]1CN([C@@H](C)CO)S(=O)(=O)c2ccc(C#CC3CCCC3)cc2O[C@H]1CN(C)C(=O)Cc1ccncc1,118% (active)
9,O=C(Nc1ccccc1F)N1CCCCN2[C@H](CO)[C@@H](c3ccc(-c4cccnc4)cc3)[C@H]2C1,104% (active)
10,CN1CCN(C(=O)C[C@@H]2C[C@@H]3c4cc(NC(=O)c5ccc6c(c5)OCO6)ccc4O[C@@H]3[C@H](CO)O2)CC1,8.43% (inactive)
11,O=C(C[C@@H]1CC[C@@H](NS(=O)(=O)c2ccccc2)[C@H](CO)O1)NCc1ccc(Cl)c(Cl)c1,-48.5% (inactive)
12,C[C@@H]1CN([C@H](C)CO)C(=O)c2cc(NS(=O)(=O)c3ccc(Cl)cc3)ccc2O[C@@H](C)CCCCO[C@H]1CN(C)Cc1ccccc1,112% (active)
13,C/C=C/c1ccc2c(c1)O[C@H](CN(C)C(=O)Cc1ccncc1)[C@@H](C)CN([C@@H](C)CO)S2(=O)=O,20.3% (inactive)
14,C[C@@H]1CN([C@@H](C)CO)S(=O)(=O)c2ccc(C#Cc3cccnc3)cc2O[C@@H]1CN(C)C,-8.96% (inactive)
15,C[C@H]1CN([C@@H](C)CO)C(=O)Cc2cc(NS(=O)(=O)c3ccccc3)ccc2O[C@H]1CN(C)Cc1ccc(C(=O)Nc2ccccc2N)cc1,48% (inactive)
16,C[C@@H]1CN([C@@H](C)CO)C(=O)c2cccc(NC(=O)c3nc4ccccc4s3)c2O[C@H]1CN(C)S(=O)(=O)c1cccs1,82.6% (inactive)
17,C[C@@H]1CN([C@H](C)CO)C(=O)c2cc(NC(=O)c3ccccc3)ccc2O[C@@H](C)CCCCO[C@H]1CN(C)S(=O)(=O)c1ccccc1,-19.9% (inactive)
18,CC(C)NC(=O)N1CCCCN2[C@H](CO)[C@H](c3ccc(C#C[C@H](C)O)cc3)[C@H]2C1,90.4% (inactive)
19,Cc1ccc(S(=O)(=O)N2C[C@H](O)COC[C@@H]3O[C@H](CC(=O)N[C@H]4CCN(Cc5ccccc5)C4)CC[C@H]32)cc1,51.3% (inactive)
20,C[C@@H]1CCCCO[C@H](CN(C)S(=O)(=O)c2ccccc2)[C@@H](C)CN([C@@H](C)CO)C(=O)c2cc(NS(=O)(=O)c3ccccc3)ccc2O1,78.8% (inactive)
21,C[C@@H]1CN([C@@H](C)CO)S(=O)(=O)c2ccc(/C=C/c3ccccc3)cc2O[C@H]1CN(C)Cc1ccccc1,107% (active)
22,C[C@@H]1CN([C@@H](C)CO)C(=O)c2cc(NS(C)(=O)=O)ccc2O[C@@H](C)CCCCO[C@@H]1CN(C)S(=O)(=O)c1cn(C)cn1,-54% (inactive)

row,Structure (SMILES),inhibition
1,COc1ccc(NC(=O)N(C)C[C@H]2OCCCC[C@@H](C)Oc3ccc(NC(=O)Nc4ccc5c(c4)OCO5)cc3C(=O)N([C@H](C)CO)C[C@@H]2C)cc1,9.34% (inactive)
2,C[C@@H](O)C#Cc1ccc([C@H]2[C@H]3CN(C(=O)c4ccc5c(c4)OCO5)CCCCN3[C@H]2CO)cc1,26% (inactive)
3,O=C(c1ccccn1)N1CC[C@@H]2[C@H]1c1cc(-c3ccccc3)ccc1N[C@@H]2CO,106% (active)
4,C[C@H](CO)N1C[C@H](C)[C@H](CN(C)Cc2ccc(Cl)c(Cl)c2)OCCCC[C@H](C)Oc2ccc(NC(=O)NC3CCCCC3)cc2C1=O,86.3% (inactive)
5,COc1ccc(CN(C)C[C@H]2Oc3ccc(NC(=O)Cc4ccccc4)cc3CC(=O)N([C@@H](C)CO)C[C@@H]2C)cc1,74% (inactive)
6,COc1ccccc1C#Cc1ccc([C@@H]2[C@@H](CO)N3CCCCN(S(C)(=O)=O)C[C@@H]23)cc1,77.3% (inactive)
7,C[C@@H]1CN([C@@H](C)CO)S(=O)(=O)c2ccc(C3=CCCCC3)cc2O[C@@H]1CN(C)Cc1cccc(C(=O)O)c1,24% (inactive)
8,CCC(=O)N(C)C[C@H]1[C@H](c2ccc(-c3ccccc3F)cc2)[C@@H](CO)N1C(C)=O,8.38% (inactive)
9,COc1ccc(S(=O)(=O)N[C@@H]2CC[C@H](CC(=O)N3CCc4ccccc4C3)O[C@H]2CO)cc1,16.5% (inactive)
10,Cc1ccc(-c2ccc([C@H]3[C@H](CO)N4CCCCN(Cc5cncnc5)C[C@@H]34)cc2)cc1,96% (active)
11,C[C@@H]1CCCCO[C@H](CN(C)S(=O)(=O)c2ccc(Cl)cc2)[C@H](C)CN([C@H](C)CO)C(=O)c2cc(NC(=O)NC3CCCCC3)ccc2O1,92.2% (inactive)
12,CCCNC(=O)N(C)C[C@H]1Oc2ncc(C#Cc3ccncc3)cc2C(=O)N([C@@H](C)CO)C[C@@H]1C,12.1% (inactive)
13,O=C(c1cccc(F)c1)N1CCCCN2[C@H](CO)[C@H](c3ccc(C#CC4(O)CCCC4)cc3)[C@H]2C1,88.1% (inactive)
14,COc1ccc(C#Cc2ccc3c(c2)O[C@@H](CN(C)C(=O)Nc2cccc(OC)c2)[C@H](C)CN([C@H](C)CO)S3(=O)=O)cc1,73.3% (inactive)
15,CC(C)C#Cc1cnc2c(c1)C(=O)N([C@@H](C)CO)C[C@@H](C)[C@H](CN(C)C(=O)CCN1CCCCC1)O2,15% (inactive)
16,C[C@H]1CN([C@@H](C)CO)S(=O)(=O)c2ccc(C#CCN(C)C)cc2O[C@H]1CN(C)C(=O)c1ccccc1F,36.4% (inactive)
17,CS(=O)(=O)N1[C@H](C#N)[C@H](c2ccc(C#CC3CC3)cc2)[C@H]1CO,93% (inactive)
18,C[C@H](CO)N1C[C@H](C)[C@H](CN(C)C(=O)C2CCOCC2)Oc2ncc(C#Cc3ccccc3F)cc2C1=O,-27.2% (inactive)
19,O=C(C[C@H]1CC[C@H]2[C@@H](COC[C@H](O)CN2C(=O)c2ccccc2F)O1)NCc1ccccc1,-22.2% (inactive)
20,CCCC#Cc1ccc2c(c1)O[C@@H](CN(C)CCC)[C@@H](C)CN([C@H](C)CO)S2(=O)=O,63.4% (inactive)

# — PubChem BioAssay AID624255 (Broad Institute, 2012)
